# Results as given in PubChem BioAssay.
# “And” between values parts separate entries of the source, which are not always exact repeats. Equal values may be shown once. The source made the active and inactive calls.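 The calls were made as follows, unless noted: active = compounds whose cell count with miR-34 switched on is under 0.7 times the count with it off; inactive = the rest.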
# What was measured:
# [1] = EMT-state selective cytotoxicity in co-culture – imaging, PC-3E GFP, TEM4-18 mCherry, primary screen (AID 1345086;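 active = compounds killing one labelled cell type while sparing the other, by normalised counts and ratio limits, not self-fluorescent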;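 as to all read-outs here: cells exposed to compound for 72 h before imaging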;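 as to red/green cell ratio (normalised): normalised mesenchymal count divided by normalised epithelial count so high means epithelial killing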); settings: PC-3E GFP / TEM4-18 mCherry co-culture, imaging cell counts, at 1 µM; for red/green cell ratio (normalised): actives lie on both sides, counts scaled to control wells, 1 = unselective
# [2] = viability loss with induced miR-34 in A549 – imaging, A549 dox-inducible miR-34, nuclei and caspase counts, primary screen (AID 1347080); settings: A549 miR-34 inducible, Hoechst nuclei count, 48 h
# [3] = measured here: epithelial PC-3E GFP cell survival
# [4] = measured here: mesenchymal TEM4-18 mCherry cell survival
# [5] = stronger effect = lower value, cell number ratio, induced over uninduced
# [6] = measured here: relative caspase fold change +Dox/-Dox
# [7] = measured here: total cells with miR-34 induction, stronger effect = lower value
# [8] = measured here: total cells without miR-34 induction
SMILES,red/green cell ratio (normalised) [1],"normalised cell number [1, 3]","normalised cell number [1, 4]","fold change [2, 5]","fold change [2, 6]","cell count [2, 7]","cell count [2, 8]"
CO/N=C(/C(=O)NC1C(=O)N2C(C(=O)O)=C(CSc3nnnn3C)CSC12)c1csc(N)n1 (stereo unspecified),0.91 (inactive),1.17,1.06,0.936 (inactive),0.695,9050,9680
Cc1cc(CC(C)CC(C)(C)C)n(O)c(=O)c1 (stereo unspecified) (tested in a mixture with another compound),0.92 (inactive),1.04,0.95,1.25 (inactive) and 1.02 (inactive),0.741 and 0.825,2940 and 2820,2360 and 2770
CC(=O)OCC(=O)[C@@]1(O)[C@@H](C)CC2C3CCC4=CC(=O)C=C[C@]4(C)[C@@]3(F)[C@@H](O)C[C@@]21C (stereo partly specified),0.93 (inactive),1.21,1.13,0.963 (inactive),0.848,6280,6520
CCCC[C@@H](CC)COC(=O)C(C#N)=C(c1ccccc1)c1ccccc1,0.92 (inactive),1.19,1.09,0.897 (inactive),0.819,8030,8950
CC1/C=C/C=C/C=C/C=C/C=C/C=C/C=C/C(O[C@@H]2O[C@H](C)[C@H](O)[C@@H](O)[C@@H]2N)CC(O)C(C(=O)O)C(O)CC(=O)CC(O)CC(O)CC(O)CC(=O)CCCC(=O)CC(=O)OC1C(C)CC(C)C(O)CC(=O)c1ccc(N)cc1 (stereo partly specified),0.94 (inactive),1.09,1.03,0.786 (inactive),1.31,5340,6790
N[C@@H](CO)c1ccccc1,0.91 (inactive),0.97,0.88,0.995 (inactive),0.434,5440,5460
C#C[C@]1(O)CCC2C3CCc4cc(OC5CCCC5)ccc4C3CC[C@@]21C (stereo partly specified),0.98 (inactive),1.02,1,0.818 (inactive),0.977,4740,5800
CSCC[C@H](NC(=O)[C@H](Cc1c[nH]c2ccccc12)NC(=O)[C@H](C)NC(=O)OC(C)(C)C)C(=O)N[C@@H](CC(=O)O)C(=O)N[C@@H](Cc1ccccc1)C(N)=O,0.98 (inactive),1.15,1.13,0.979 (inactive),0.82,9410,9610
CCC(=O)OCC(=O)[C@@]1(OC(=O)CC)[C@H](C)CC2C3C([C@@H](O)C[C@@]21C)[C@@]1(C)C=CC(=O)C=C1C[C@H]3Cl (stereo partly specified),1.28 (inactive),0.98,1.25,0.884 (inactive),0.881,5210,5890
NC(N)=NCCCC(N)C(=O)O (stereo unspecified),0.83 (inactive),1.05,0.87,0.874 (inactive),0.933,8700,9960
NCCCC(N)C(=O)O (stereo unspecified),1.03 (inactive),0.99,1.02,0.906 (inactive),0.95,8560,9450
OC[C@@H](O)[C@H](O)[C@@H](O)[C@H](O)CO,1.12 (inactive),0.97,1.08,0.853 (inactive),0.862,7670,9000
C=C1CC2C3C=C(C)C4=CC(=O)CC[C@]4(C)C3CC[C@]2(C)[C@@]1(OC(C)=O)C(C)=O (stereo partly specified),1.26 (inactive),0.99,1.24,0.949 (inactive),1.45,4400,4640
C[C@]1(Cn2ccnn2)C(C(=O)O)N2C(=O)CC2S1(=O)=O (stereo partly specified),0.89 (inactive),1.34,1.19,0.905 (inactive),0.742,8100,8960
CO/N=C(/C(=O)N[C@@H]1C(=O)N2C(C(=O)OCSC(=O)c3ccco3)=CCS[C@H]12)c1csc(N)n1,0.72 (inactive),1.31,0.94,0.907 (inactive),0.846,8470,9350
NC(=O)c1ncn(C2O[C@H](CO)[C@@H](O)[C@H]2O)c1N (stereo partly specified),0.89 (inactive),1.13,1,0.937 (inactive),0.793,9050,9660
COc1nc(N)nc2c1ncn2C1O[C@H](CO)[C@@H](O)[C@@H]1O (stereo partly specified),0.99 (inactive),0.92,0.91,0.89 (inactive),0.801,7770,8740
NC(=O)C1CCCN1C(=O)C(Cc1cnc[nH]1)NC(=O)C1CCC(=O)N1 (stereo unspecified),1.11 (inactive),0.94,1.04,0.936 (inactive),0.922,8800,9400
